Test results published in PubChem BioAssay AID720706 (Broad Institute, 2013).
Hit rate of the full screen: of about 350,000 compounds, about 5,500 (1.6%) were called active.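 Rule for the calls: active = significant combined selectivity score with lowered wild-type GFP, culture density cut under 30%, mutant RFP and density less affected; inactive = any of these conditions unmet.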 This excerpt belongs to a sample that is enriched for actives.

Test: reduced GFP signal of wild-type E. coli, primary screen, bacterial rRNA inhibitor project, GFP/RFP fluorescence, OD600, single point (AID 720706)
Settings: E. coli WT GFP vs humanized-ribosome RFP mutants, 24 h; GFP signal change (wild-type ribosome): stronger effect = lower value, DMSO median 0, no signal -100; OD600 change: measured here: OD600 growth, DMSO median 0, no signal -100; RFP signal change: measured here: RFP humanized mutant strains, DMSO median 0, no signal -100, concentration not given here

Compound	GFP signal change (wild-type ribosome)	OD600 change	RFP signal change
CC(C)CNS(=O)(=O)c1ccc(CCC(=O)NCc2ccc(Cl)cc2)cc1	10.8% (inactive)	11.2%	-2.51%
CO[C@@H]1CN(C)C(=O)c2cc(NC(=O)Nc3ccc4c(c3)OCO4)ccc2OC[C@@H](C)NC[C@@H]1C	4.25% (inactive)	10.8%	-0.511%
C[C@H](CO)N1C[C@H](C)[C@H](CN(C)Cc2ccc3c(c2)OCO3)Oc2c(NS(=O)(=O)c3ccccc3)cccc2C1=O	-1.49% (inactive)	3.3%	-2.6%
COc1cc(OC)c(OC)cc1CN1CCN(C(=O)c2cccc3ccccc23)CC1	9.36% (inactive)	7.23%	0.512%
C[C@@H]1CCCCO[C@@H](CN(C)C(=O)Nc2cccc3ccccc23)[C@H](C)CN([C@H](C)CO)C(=O)c2cc(NS(C)(=O)=O)ccc2O1	2.97% (inactive)	-14.8%	-1.87%
CN(C)CCN(C(=O)C1=COCCO1)c1nc2ccc(Cl)cc2s1	2.56% (inactive)	-1.62%	-1.96%
COC(=O)C1=CN(Cc2ccc(OC)c(OC)c2)C=C(C(=O)OC)C1c1cccs1	-4.13% (inactive)	-22.2%	6.91%
CC(=O)O[C@]1(C(C)=O)CC[C@H]2[C@@H]3C=C(C)C4=CC(=O)CC[C@]4(C)[C@H]3CC[C@@]21C	-55.8% (inactive)	-76.8%	-10.6%
O=C(Nc1nnc(Cc2ccc(Cl)cc2)s1)c1ccncc1	-25.9% (active)	0.397%	10.4%
CCc1ccc(C2=CC(=O)CC(C)(C)C2=O)cc1	9.3% (inactive)	6.63%	1.11%
Nc1ccc(N=Nc2ccccc2Cl)c(N)n1	-31.4% (active)	-18.6%	-5.26%
O=[N+]([O-])c1cc([N+](=O)[O-])c2cccnc2c1O	-15.7% (inactive)	19.1%	3.26%
CC(C(=O)NC1CCS(=O)(=O)C1)N1C(=O)/C(=C/c2ccc(Cl)cc2)SC1=S (stereo unspecified)	-21.1% (active)	-15.7%	1.14%
Cn1cc(C2OC(=O)c3ccccc32)c2ccccc21 (stereo unspecified)	-10.5% (active)	-18.9%	-4.84%
COc1ccc(S(=O)(=O)Nc2ccc3c(c2)CC(=O)N([C@@H](C)CO)C[C@@H](C)[C@@H](CN(C)Cc2ccc(C(=O)Nc4ccccc4N)cc2)O3)cc1	-5.01% (inactive)	-12%	2.02%
Cc1noc(C)c1S(=O)(=O)N(C)C[C@@H]1OCCCC[C@H](C)Oc2ccc(NC(=O)CCC(F)(F)F)cc2C(=O)N([C@H](C)CO)C[C@H]1C	-0.425% (inactive)	1.3%	2.1%
C[C@@H]1CN([C@@H](C)CO)C(=O)Cc2cc(NC(=O)Nc3ccc(C(F)(F)F)cc3)ccc2O[C@H]1CN(C)Cc1ccc(C(=O)O)cc1	-4.09% (inactive)	-39.2%	-9.85%
